According to PubChem BioAssay AID1159580 (chemical genetic matrix, 2015):
“And” between values parts separate entries of the source, which are not always exact repeats. Equal entries are not always repeated. Out of some 5,500 compounds screened, about 2,000 (36%) were called active. Not shown: some 18% with an inconclusive outcome. No stated cut-off is given here; in the data, active means normalized growth mostly below about 0.91 (no sharp cut-off); inconclusive means no clear call, values can overlap the other calls; inactive means mostly above about 0.92. Some of the results follow.

Test: chemical genetic growth profiling, strain panel (AID 1159580);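 further: tested at 20 µM; growth read once vehicle control cultures reached saturation at 30 °C; 1 = growth at the plate median or of vehicle wells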
Details: S. cerevisiae deletion strains, growth OD

Measured: normalized growth

CN(C)CC/C=C1\c2ccccc2Sc2ccc(Cl)cc21
0.882 (active) and 0.899 (inactive): locus YHR030C, strain SLT2, stronger effect = lower value
active: locus YAL013W, strain DEP1, stronger effect = lower value 0.907 | locus YAL021C, strain ccr4, stronger effect = lower value 0.696 | locus YAL026C, strain drs2, stronger effect = lower value 0.0729 | locus YBL061C, strain skt5, stronger effect = lower value 0.863 | locus YBR009C, strain hhf1, stronger effect = lower value 0.859 | locus YBR021W, strain FUR4, stronger effect = lower value 0.605 | locus YBR023C, strain chs3, stronger effect = lower value 0.831 | locus YBR231C, strain swc5, stronger effect = lower value 0.676 | locus YBR279W, strain paf1, stronger effect = lower value 0.904 | locus YCL011C, strain gbp2, stronger effect = lower value 0.897 | locus YCL016C, strain dcc1, stronger effect = lower value 0.894 | locus YDL074C, strain BRE1, stronger effect = lower value 0.775 | locus YDL134C, strain PPH21, stronger effect = lower value 0.882 | locus YDR069C, strain doa4, stronger effect = lower value 0.684 | locus YDR137W, strain rgp1, stronger effect = lower value 1.33 [resistant] | locus YDR195W, strain ref2 1.49 [resistant] | locus YDR388W, stronger effect = lower value 0.819 | locus YER015W, strain faa2, stronger effect = lower value 0.668 | locus YFR010W, strain ubp6, stronger effect = lower value 0.706 | locus YGL173C, strain kem1, stronger effect = lower value 0.844 | locus YGL253W, strain hxk2, stronger effect = lower value 0.845 | locus YGR135W, strain pre9, stronger effect = lower value 0.827 | locus YGR229C, strain SMI1, stronger effect = lower value 0.635 | locus YGR252W, strain gcn5, stronger effect = lower value 0.542 | locus YHR013C, strain ard1, stronger effect = lower value 0.637 | locus YHR027C, strain rpn1, stronger effect = lower value 0.679 | locus YHR142W, strain chs7, stronger effect = lower value 0.76 | locus YIL066C, strain RNR3, stronger effect = lower value 0.854 | locus YJL095W, strain BCK1 (second series), stronger effect = lower value 0.628 | locus YJL164C, strain tpk1, stronger effect = lower value 0.878 | locus YJL166W, strain qcr8, stronger effect = lower value 0.877
inactive: locus YAL030W, strain snc1, stronger effect = lower value 0.985 | locus YBR171W, strain sec66, stronger effect = lower value 0.984 | locus YBR229C, strain ROT2, stronger effect = lower value 1.01 | locus YCL029C, strain bik1, stronger effect = lower value 1.03 | locus YCL061C, strain MRC1, stronger effect = lower value 0.987 | locus YCL069W, strain vba3, stronger effect = lower value 0.962 | locus YCR088W, strain abp1, stronger effect = lower value 0.971 | locus YDL005C, strain med2, stronger effect = lower value 1.01 | locus YDL035C, strain GPR1, stronger effect = lower value 0.901 | locus YDL040C, strain nat1, stronger effect = lower value 1 | locus YDL101C, strain DUN1, stronger effect = lower value 0.99 | locus YDL185W, strain tfp1, stronger effect = lower value 1.02 | locus YDL192W, strain arf1, stronger effect = lower value 1 | locus YDR001C, strain nth1, stronger effect = lower value 0.996 | locus YDR101C, strain arx1, stronger effect = lower value 0.977 | locus YDR150W, strain NUM1, stronger effect = lower value 1.02 | locus YDR159W, strain sac3, stronger effect = lower value 0.996 | locus YDR162C, strain NBP2, stronger effect = lower value 0.895 | locus YDR297W, strain sur2, stronger effect = lower value 0.975 | locus YDR318W, strain mcm21, stronger effect = lower value 0.982 | locus YDR334W, strain swr1, stronger effect = lower value 0.974 | locus YDR335W, strain msn5, stronger effect = lower value 0.96 | locus YDR392W, strain spt3, stronger effect = lower value 0.995 | locus YDR502C, strain sam2, stronger effect = lower value 0.951 | locus YEL003W, strain gim4, stronger effect = lower value 0.966 | locus YEL037C, strain rad23, stronger effect = lower value 0.983 | locus YEL061C, strain CIN8 (second series), stronger effect = lower value 0.981 | locus YEL061C, strain CIN8, stronger effect = lower value 1 | locus YER016W, strain bim1, stronger effect = lower value 0.953 | locus YER110C, stronger effect = lower value 1.02 | locus YER111C, strain swi4, stronger effect = lower value 0.99 | locus YER155C, strain BEM2 (second series), stronger effect = lower value 1.03 | locus YER155C, strain BEM2, stronger effect = lower value 1.03 | locus YER167W, strain BCK2, stronger effect = lower value 1 | locus YGL078C, strain dbp3, stronger effect = lower value 1.01 | locus YGL086W, strain mad1, stronger effect = lower value 0.942 | locus YGL167C, strain pmr1, stronger effect = lower value 0.997 | locus YGL227W, strain vid30, stronger effect = lower value 0.979 | locus YGL240W, strain doc1, stronger effect = lower value 0.95 | locus YGL248W, strain PDE1, stronger effect = lower value 0.894 | locus YHR079C, strain IRE1 (second series), stronger effect = lower value 1 | locus YHR079C, strain IRE1, stronger effect = lower value 0.93 | locus YHR094C, strain hxt1, stronger effect = lower value 1.02 | locus YHR129C, strain ARP1, stronger effect = lower value 0.994 | locus YHR200W, strain rpn10, stronger effect = lower value 1.02 | locus YIL073C, strain SPO22, stronger effect = lower value 0.961 | locus YIL125W, strain kgd1, stronger effect = lower value 1.01 | locus YIR030C, strain dcg1, stronger effect = lower value 1.01 | locus YJL092W, strain hpr5, stronger effect = lower value 0.972 | locus YJL115W, strain asf1, stronger effect = lower value 0.987 | locus YJL129C, strain trk1, stronger effect = lower value 0.91 | locus YJL134W, strain LCB3, stronger effect = lower value 1.01 | locus YJL154C, strain vps35, stronger effect = lower value 0.99 | locus YJL168C, strain set2, stronger effect = lower value 1.02 | locus YJL187C, strain SWE1 (second series), stronger effect = lower value 0.872
0.637 (active) and 0.914 (inactive): locus YJL095W, strain BCK1, stronger effect = lower value
